# Bioassay records (PubChem BioAssay)
# Rows were chosen to be rich in hits. Some 3.5% of all compounds tested hit in one or more screens of this group.
# TEAD-YAP block: TEAD-YAP interaction inhibition, primary screen, TEAD-YAP interaction inhibitor project, luminescence, HEK-TIYL cells; TEAD-Gal4/YAP UAS-luciferase luminescence; inhibition, % at 9.12 µM; hit rate 1.4% among 640,000; AID 1259422, 2018; in the data active means inhibition above about 32%;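 further: 0% = median of test compound wells and 100% = reference inhibitor wells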
# FBW7 activator: FBW7 E3 ligase activators, primary screen, biochemical, AlphaScreen, human | AlphaScreen FBW7–phospho-cyclin E peptide binding, activator screen | normalized activity (activation), % at 26.1 µM | hit rate 0.13% among 650,000 | AID 1259310, 2017; in the data active means normalized activity above about 1.9%;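 further: purified mutant Fbw7 with reduced substrate affinity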
# GPR151 ag: activators of human GPR151, primary screen, cell-based, PathHunter beta-arrestin, luminescence. G-protein coupled receptor 151 (Homo sapiens), Q8TDV0. PathHunter beta-arrestin GPR151 cells. activation, % at 11.2 µM. hit rate 1% among 650,000. AID 1508602, 2020; in the data active means activation above about 4.9%;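 further: 0% = median of compound wells and 100% = cells with positive control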
# MITF primary: MITF inhibitors, primary screen, biochemical, AlphaScreen, human; inhibition, % at 2.6 µM; hit rate 0.91% among 650,000; AlphaScreen MITF homodimerization, bead proximity signal; in the data active means inhibition above about 50%;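 further: 0% = vehicle wells with protein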
# Target sequence (O75030 whole entry, looked up): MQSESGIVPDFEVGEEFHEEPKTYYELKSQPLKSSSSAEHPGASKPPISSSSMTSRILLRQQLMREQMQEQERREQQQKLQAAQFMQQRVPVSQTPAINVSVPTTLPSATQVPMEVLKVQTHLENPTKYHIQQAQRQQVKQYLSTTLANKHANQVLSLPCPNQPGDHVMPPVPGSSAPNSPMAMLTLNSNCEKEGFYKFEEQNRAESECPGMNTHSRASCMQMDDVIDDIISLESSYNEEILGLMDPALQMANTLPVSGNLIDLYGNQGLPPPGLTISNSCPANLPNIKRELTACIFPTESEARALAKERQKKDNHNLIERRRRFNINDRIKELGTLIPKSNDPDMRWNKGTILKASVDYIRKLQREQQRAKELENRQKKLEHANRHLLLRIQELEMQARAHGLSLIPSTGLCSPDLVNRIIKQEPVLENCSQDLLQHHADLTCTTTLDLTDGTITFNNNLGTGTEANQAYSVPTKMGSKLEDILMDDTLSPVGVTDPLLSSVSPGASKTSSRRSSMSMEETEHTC
# GPR151 conf act: GPR151 activators, triplicate retest, confirmation, cell-based, PathHunter beta-arrestin, luminescence; shares compounds with GPR151 ag; GPR151 PathHunter beta-arrestin cells, 90 min; % of EA-reagent control over plate median; activation, % at 11.2 µM; 6,700 tested, under 10 active;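 active means mean percent activation across replicates above the confirmation screen cutoff of 4.91%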
# GPR119 counter: GPR119 activators in beta-arrestin cells, counter-screen for GPR151 activator project, cell-based, PathHunter beta-arrestin, luminescence, triplicate | shares compounds with GPR151 ag | 90 min; 0 = compound-well median, 100 = enzyme-acceptor control | activation, % at 11.2 µM | hit rate 0.3% among 6,700 | AID 1508611, 2020;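 active means mean percent activation in the counterscreen above 29.09%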;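 further: counterscreen on off-target GPR119 to flag nonselective hits from the GPR151 activator screen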
# * marks the source's active call; other numbers are inactive results; x = no result shown; ! = a repeat was not active.
SMILES,TEAD-YAP block,FBW7 activator,GPR151 ag,MITF primary,GPR151 conf act,GPR119 counter
O=C(NCc1n[nH]c(=S)n1-c1cccc(C(F)(F)F)c1)c1ccc(S(=O)(=O)N2CCCCC2)cc1,8,0,5.4*,8,1,16
Cc1[nH]nc2c1C(c1ccoc1)C(C#N)=C(N)N2 (stereo not given),4,0,2,3,x,x
COC1C(OC(N)=O)C(O)C(Oc2ccc3c(O)c(NC(=O)c4ccc(O)c(CC=C(C)C)c4)c(=O)oc3c2C)OC1(C)C (stereo not given),1,0,6.6*!,-2,0,-1
OCC1CCN(C2CCCN(Cc3ccc4nonc4c3)C2)CC1 (stereo not given),-4,0,5.9*,0,0,-9
Cc1ccc(CN2CCNC(=O)C2CC(=O)N2CCCN(Cc3ccccn3)CC2)o1 (stereo not given),-1,0,5.6*,13,0,1
CCOc1ccc(/C=C(/C#N)c2nc(-c3ccc(Br)cc3)cs2)c(OCC)c1,5,0,0,0,x,x
Cc1nc(N2CCC(C(=O)O)CC2)c2oc3ccccc3c2n1,-4,0,-1,8,x,x
CCOc1ccc(CN(C(=O)c2cccs2)C2CCS(=O)(=O)C2)cc1 (stereo not given),-9,0,6.8*,5,0,9
COc1ccc(-c2csc(/C(C#N)=C/Nc3ccc(C(N)=O)cc3)n2)cc1OC,0,0,1,-9,x,x
Cc1cccc(NC(=O)/C=C/C(=O)O)c1,-12,0,2,8,x,x
COC(=O)NC1CCC2C3CCC4CC(O)CCC4(C)C3CCC12C (stereo not given),5,0,0,4,x,x
CCN(CC)C(=O)CSc1nnc(-c2cccnc2)n1-c1ccc(C)cc1C,-9,0,4,6,x,x
CC(C)(C)OC(=O)NCC(=O)NC(Cc1ccc(OCc2ccccc2)cc1)C(N)=O (stereo not given),-7,0,5.1*,-1,2,10
COc1ccccc1Cn1c(=S)[nH]c2cc(C(=O)N3CCCCC3)ccc2c1=O,10,1,-1,16,x,x
N#Cc1cc(NC2CCCCC2)c([N+](=O)[O-])cc1C#N,-3,0,2,17,x,x
COc1ccc(-c2noc(N3CCCC(C(=O)N4CCCc5ccccc54)C3)n2)cc1 (stereo not given),17,0,4,0,x,x
CC1CCN(C(=O)CN2C(=O)NC(Cc3ccccc3)(Cc3ccccc3)C2=O)CC1,6,0,-2,4,x,x
CC(=O)c1c(C)[nH]c(C(=O)OCC(=O)Nc2ccc(Br)cc2F)c1C,7,0,5.0*,-8,0,3
CCn1nc(C)c(CN2CCOc3ccc(C(C)(O)COc4ccccc4)cc3C2)c1C (stereo not given),-1,0,6.3*,-11,-1,-13
CCOc1cc(C2CC(=O)NC3=C2C(=O)C(C(=O)OC)C(C)C3)cc(Cl)c1O (stereo not given),-12,0,8.3*,-6,0,-4
CNc1nc(-c2ccccc2O)nc(-c2ccccc2O)n1,7,1,0,3,x,x
COc1ccc(OC)c(CNS(=O)(=O)c2ccc3c(c2)oc(=O)n3C)c1,20,0,-1,2,x,x
CN1CCN(C(=O)c2cccc(S(=O)(=O)N3CCOCC3)c2)CC1,3,0,0,2,x,x
CNC(=O)C(=O)NCCN1CCN(Cc2ccc(Br)cc2)CC1,8,0,7.8*,-6,-1,-5
CC(C)(C)c1ccc(C(=O)NC(=S)Nc2cc(-c3nc4ncccc4o3)ccc2Cl)cc1,-42,0,5.1*,-10,0,6
SMILES,TEAD-YAP block,FBW7 activator,GPR151 ag,MITF primary,GPR151 conf act,GPR119 counter
CCOC(=O)c1cc2c(=O)n3cccc(C)c3nc2n(CCO)c1=N,-6,0,0,-13,x,x
O=S(=O)(CCCCCl)NS(=O)(=O)c1ccc(Cl)cc1,-8,0,-1,15,x,x
COc1ccccc1NCC(=O)N/N=C\c1cc(Cl)cc(Cl)c1O,8,0,0,11,x,x
CC(=O)OC(C(=O)NCc1ccco1)c1ccncc1 (stereo not given),-5,0,11*,-3,2,6
COCCCN1C(=O)C(=O)/C(=C(\O)c2ccc(C)cc2)C1c1ccc(C)cc1 (stereo not given),8,1,-1,9,x,x
COc1ccc(/C(N)=N/OC(=O)c2ccc([N+](=O)[O-])cc2)cc1,2,0,0,-3,x,x
O=C1/C(=C/c2ccc3c(c2)OCO3)SC(=Nc2ccccc2)N1C1CCCCC1,-3,0,1,-5,x,x
CNc1ccc(/C=C/C(=O)c2ccc(S(=O)(=O)NCc3ccco3)cc2)cc1[N+](=O)[O-],-5,0,5.6*,-6,-1,-2
Cc1cc(NCCN2CCOCC2)nc(-c2cccc(N)c2)n1,2,0,1,8,x,x
CC(C)Oc1ccc(CNc2ncnc(NCc3ccc(OC(C)C)cc3)c2[N+](=O)[O-])cc1,1,0,2,-9,x,x
COc1ccccc1CNS(=O)(=O)c1ccc2c(c1)oc(=O)n2C,2,0,5.9*,18,-1,-9
Cc1cc(C(=O)Nc2ccc(Br)c(C)n2)ccc1[N+](=O)[O-],-69,0,5.0*,16,-1,-2
CCCC(=O)Nc1ccc(NC(=O)c2ccc(I)cc2)cc1,1,0,10.0*,-3,1,-4
Cc1nccn1-c1ccc(NC(=O)C2CCCN(C3CCSCC3)C2)cc1 (stereo not given),13,0,6.8*,-23,1,-3
N#CC1=C(S)N(c2ccccc2)C(c2cccs2)NC1=O (stereo not given),-8,0,6.9*,-8,0,7
Cc1c(-c2ccc(Cl)cc2)noc1C1CCN(CCc2ccccc2)CC1,x,0,8.2*,9,2,-1
COc1ccc2[nH]cc(CCNC(=O)c3ccc(Br)cc3)c2c1,-3,0,9.4*,-3,0,-6
O=C(Nc1nnc(COc2ccccc2)o1)c1ccccc1,9,0,0,20,x,x
COc1ccc(NC(=O)c2cc(S(=O)(=O)N3CCN(c4cccc(C)c4C)CC3)ccc2F)cc1,-7,0,-2,-15,x,x
O=[N+]([O-])c1ccc(/C=N/NC2=Nc3cccc4cccc2c34)cc1,-27,0,6.3*,4,0,3
CCCCCCCCCCCCCC/C(C(=O)O)=C(\C)C(=O)O,6,0,9.5*,15,2,-4
CCC(C)Nc1c([N+](=O)[O-])cc(C(=O)O)cc1[N+](=O)[O-] (stereo not given),3,0,0,6,x,x
